Laboratory results as given in PubChem BioAssay (Tox21).
Inconclusive results are not listed. Entries that show only a call come without a potency. The source made the active and inactive calls. Unless noted, calls follow the shape of the dose curve; as a rule, active = well fitted curve in the direction sought with a large enough effect in the repeat runs; inconclusive = weak or mixed curves; inactive = no such curve, though single readings can be large; an effect the other way counts as inactive or inconclusive.

Key:
[1] = qHTS assay to identify small molecule antagonists of the androgen receptor (AR) signaling pathway using the MDA cell line in the presence of 0.5 nM R1881 - cell viability counter screen (AID 1259242); also: nearly all actives have a fitted effect of over 45% in size
Outline: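 Live-cell protease activity was measured by CellTiter-Fluor fluorescence after 30 min. Before that, MDA-kb2 MMTV-luciferase cells had 16 hr at 37C without CO2, exposed to test compounds and 0.5 nM R1881 final.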

[2] = qHTS assay to identify small molecule phospholipidosis (PLD) inducers (AID 1259344; active = well fitted curve in the direction sought with a large enough effect; an effect the other way counts as inactive or inconclusive)
Outline: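 Image-based: LipidTOX Red pit count/intensity per well and per cell; HepG2, 24 h compound at 37 C, PFA fixation, Hoechst counterstain.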

[3] = qHTS assay to identify small molecule HDAC inhibitors (AID 1259364); also: top concentration of the series differs between compounds; nearly all actives have a fitted effect of over 45% in size
Outline: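 Luminescence read after 30 min room-temperature HDAC-Glo incubation measures cellular class I/II HDAC activity. Compounds were applied for 2 hr at 37 C to HCT-116 wild-type cells seeded the day before.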

[4] = qHTS assay to identify small molecule HDAC inhibitors - cell viability counter screen (AID 1259365); also: series mostly up to about 92 µM; nearly all actives have a fitted effect of over 50% in size
Outline: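 Wild-type HCT-116 cells were seeded at 1,500 per well, incubated overnight at 37 C, then exposed to compounds in DMSO for 2hr. Viability was read by CellTiter-Glo luminescence after 30min at room temperature.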

[5] = qHTS assay to identify small molecule agonists of the sonic hedgehog signaling (Shh) pathway - cell viability counter screen (AID 1259366); also: nearly all actives have a fitted effect of over 50% in size
Outline: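 NIH/3T3-derived 3T3 Gli1-Luc cells (stable Gli1-responsive firefly luciferase reporter) were seeded, rested 4 hr at 37 C/5% CO2, then exposed to compounds in DMSO for 24 hr; viability was read by CellTiter-Fluor fluorescence in the same wells.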

[6] = qHTS assay to identify small molecule antagonists of the sonic hedgehog signaling (Shh) pathway - cell viability counter screen (AID 1259367); also: nearly all actives have a fitted effect of over 55% in size
Outline: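 Tox21 library chemicals were tested on a Gli1-Luc NIH/3T3 clone (2,000 cells/well) stimulated by conditioned medium; viability was quantified as fluorescence from CellTiter-Fluor reagent added at 23 hr.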

[7] = qHTS assay to identify small molecule agonists of the sonic hedgehog signaling (Shh) pathway (AID 1259368; calls by dose curve; also: series mostly up to about 92 µM; nearly all actives have a fitted effect of over 15% in size)
Outline: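 Luminescence was read after 30 min at room temperature with luciferase reagent. Before that, 3T3Gli1-Luc cells (NIH/3T3 clone, stable Gli1-Luc reporter; 2,000/well) were exposed to compounds for 24 hr at 37C, 5% CO2, compounds being added 4 hr post-plating.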

[8] = qHTS assay to identify small molecule antagonists of the sonic hedgehog signaling (Shh) pathway (AID 1259369; calls by dose curve; also: nearly all actives have a fitted effect of over 45% in size)
Outline: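 Antagonist mode: compound added to 3T3 Gli1-Luc cells followed by conditioned-medium stimulation, 24 h at 37 C, 5% CO2. Inhibition taken as loss of Gli1-driven luciferase luminescence.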

[9] = qHTS assay to identify small molecule agonists of the androgen receptor (AR) signaling pathway in the presence of an antagonist - cell viability counter screen (AID 1259379);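 also: MDA-kb2 human breast cancer cells carrying an MMTV luciferase reporter; series mostly up to about 92 µM; nearly all actives have a fitted effect of over 25% in size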
Outline: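 Cytotoxicity counter-screen run in the same wells as the nilutamide-challenged (3.0 µM final) AR agonist assay in MDA-kb2 cells. Compounds tested at 15 concentrations for 16 h, 37 °C without CO2; CellTiter-Fluor fluorescence read.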

[10] = qHTS assay to identify small molecule agonists of the estrogen receptor beta (ER-beta) signaling pathway - cell viability counter screen (AID 1259380); also: nearly all actives have a fitted effect of over 30% in size
Outline: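 Cell viability counter screen: CellTiter-Glo luminescence (30 min, room temperature) measured in the same wells as the beta-lactamase readout, after 16 hr compound exposure at 37C of ER-beta-bla HEK293T cells in 2% charcoal-stripped FBS medium.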

[11] = qHTS assay to identify small molecule antagonists of the estrogen receptor beta (ER-beta) signaling pathway - cell viability counter screen (AID 1259382); also: series mostly up to about 92 µM; nearly all actives have a fitted effect of over 55% in size
Outline: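 Cytotoxicity was measured in the same wells by CellTiter-Glo luminescence after 30 min at room temperature. Cells were ER-beta-bla HEK293T in charcoal-stripped serum, given compound together with 1 nM E2 and incubated 16 h at 37C.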

[12] = biological target: Estrogen receptor (Homo sapiens) (UniProt P03372); test: qHTS assay to identify small molecule agonists of the estrogen receptor alpha (ER-alpha) signaling pathway in the presence of an antagonist (AID 1259383; calls by dose curve; also: top concentration of the series differs between compounds; nearly all actives have a fitted effect of over 15% in size)
Sequence of Estrogen receptor (Homo sapiens) (P03372 whole entry, looked up): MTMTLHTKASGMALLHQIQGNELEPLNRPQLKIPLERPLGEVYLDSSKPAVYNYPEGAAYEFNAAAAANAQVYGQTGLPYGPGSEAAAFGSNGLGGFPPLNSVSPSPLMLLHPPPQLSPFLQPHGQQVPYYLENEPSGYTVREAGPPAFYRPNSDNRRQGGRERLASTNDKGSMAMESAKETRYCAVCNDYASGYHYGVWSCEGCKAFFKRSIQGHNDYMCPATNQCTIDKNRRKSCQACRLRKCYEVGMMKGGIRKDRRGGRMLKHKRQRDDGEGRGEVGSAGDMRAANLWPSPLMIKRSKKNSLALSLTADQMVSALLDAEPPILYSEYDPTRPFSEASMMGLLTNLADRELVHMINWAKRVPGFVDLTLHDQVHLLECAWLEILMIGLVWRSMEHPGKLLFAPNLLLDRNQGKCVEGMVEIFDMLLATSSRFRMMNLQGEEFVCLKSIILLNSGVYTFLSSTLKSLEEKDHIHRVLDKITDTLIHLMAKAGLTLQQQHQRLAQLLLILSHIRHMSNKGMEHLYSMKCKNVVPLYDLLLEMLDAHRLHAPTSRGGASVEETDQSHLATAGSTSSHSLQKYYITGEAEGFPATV
Outline: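 Agonist-mode confirmation run in the presence of 10.0nM (final) ICI-182,780 antagonist. The reporter was ERE-driven luciferase in VM7Luc4E2 cells, grown in charcoal-stripped serum. Cells were exposed to 15-concentration compound series for 22hr, then ONE-Glo luminescence was read.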

[13] = qHTS assay to identify small molecule agonists or antagonists of the thyroid stimulating hormone receptor (TSHR) signaling pathway - wild type cell line counter screen (AID 1259384; calls by dose curve)
Outline: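 Wild-type Hek293 cells, 800/well, 18 h at 37C, then compound with Ro20-1724 for 30 min RT. cAMP by HTRF (cAMP-d2/anti-cAMP cryptate), 1 h RT, fluorescence read. 15 concentrations, triplicates.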

[14] = biological target: Thyrotropin receptor (Homo sapiens) (UniProt P16473); test: qHTS assay to identify small molecule antagonists of the thyroid stimulating hormone receptor (TSHR) signaling pathway (AID 1259385; calls by dose curve; also: nearly all actives have a fitted effect of over 20% in size)
Sequence of Thyrotropin receptor (Homo sapiens) (P16473 whole entry, looked up): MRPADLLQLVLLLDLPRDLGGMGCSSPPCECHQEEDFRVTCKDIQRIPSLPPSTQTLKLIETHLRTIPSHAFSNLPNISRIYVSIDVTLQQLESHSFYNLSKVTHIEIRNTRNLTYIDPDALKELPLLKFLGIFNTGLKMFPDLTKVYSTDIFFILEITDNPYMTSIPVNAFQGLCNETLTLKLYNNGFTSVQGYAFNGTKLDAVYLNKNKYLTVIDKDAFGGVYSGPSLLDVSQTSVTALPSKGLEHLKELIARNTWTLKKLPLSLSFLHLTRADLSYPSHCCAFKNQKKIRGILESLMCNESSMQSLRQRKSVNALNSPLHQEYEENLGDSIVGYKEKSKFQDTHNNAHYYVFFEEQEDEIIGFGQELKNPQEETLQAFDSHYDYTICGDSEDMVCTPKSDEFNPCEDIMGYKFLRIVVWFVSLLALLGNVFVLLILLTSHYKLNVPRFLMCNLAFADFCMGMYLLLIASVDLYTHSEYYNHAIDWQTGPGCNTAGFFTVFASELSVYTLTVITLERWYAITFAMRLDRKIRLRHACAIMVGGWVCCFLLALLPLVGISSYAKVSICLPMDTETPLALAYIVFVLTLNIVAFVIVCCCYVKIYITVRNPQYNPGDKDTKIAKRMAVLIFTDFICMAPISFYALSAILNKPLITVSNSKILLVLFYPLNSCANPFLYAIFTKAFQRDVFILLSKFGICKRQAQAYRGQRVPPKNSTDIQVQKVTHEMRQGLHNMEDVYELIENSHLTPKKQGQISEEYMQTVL
Outline: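 TSHR-HEK293 cells (800/well) plated 18 h, then compounds with Ro20-1724 and TSH at 1.5 ng/mL final, 30 min at room temperature. cAMP quantified by HTRF (cAMP-d2/anti-cAMP-cryptate, 1 h); 15 concentrations in triplicate.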

[15] = biological target: Estrogen receptor beta (Homo sapiens) (UniProt Q92731); test: qHTS assay to identify small molecule agonists of the estrogen receptor beta (ER-beta) signaling pathway (AID 1259377; active = well fitted activation curve with a large enough effect in the signal ratio in the repeat runs, not every such curve was filed as active; the % refers to the signal ratio)
Sequence of Estrogen receptor beta (Homo sapiens) (Q92731 whole entry, looked up): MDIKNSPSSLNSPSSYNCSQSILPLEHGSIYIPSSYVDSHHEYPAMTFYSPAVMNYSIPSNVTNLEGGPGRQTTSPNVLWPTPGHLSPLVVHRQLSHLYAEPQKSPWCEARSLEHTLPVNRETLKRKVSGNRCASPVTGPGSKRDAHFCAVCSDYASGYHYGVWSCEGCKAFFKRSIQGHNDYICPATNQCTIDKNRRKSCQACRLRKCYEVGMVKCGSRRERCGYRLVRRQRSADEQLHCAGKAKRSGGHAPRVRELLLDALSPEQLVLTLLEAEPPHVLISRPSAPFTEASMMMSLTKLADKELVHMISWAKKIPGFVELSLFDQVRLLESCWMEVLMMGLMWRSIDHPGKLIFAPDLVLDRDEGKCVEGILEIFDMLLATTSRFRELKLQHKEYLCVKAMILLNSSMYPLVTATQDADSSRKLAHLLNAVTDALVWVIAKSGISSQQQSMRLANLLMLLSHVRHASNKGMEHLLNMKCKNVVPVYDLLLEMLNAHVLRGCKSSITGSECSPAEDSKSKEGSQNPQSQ
Outline: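 ER-beta-UAS-bla HEK293T (GripTite) cells carrying a UAS-driven beta-lactamase reporter, in medium with 2% charcoal-stripped FBS, were exposed to compounds for 16 hr at 37C; LiveBLAzer B/G FRET substrate was then added and fluorescence read after 2 hours at room temperature.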

[16] = biological target: Estrogen receptor beta (Homo sapiens) (UniProt Q92731); test: qHTS assay to identify small molecule antagonists of the estrogen receptor beta (ER-beta) signaling pathway (AID 1259378; active = well fitted inhibition curve with a large enough effect in the signal ratio in the repeat runs, not every such curve was filed as active; the % refers to the signal ratio)
Outline: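 ER-beta-UAS-bla HEK293T cells in 2% charcoal-stripped FBS medium treated with compound plus 1nM final 17-beta-estradiol for 16 hr at 37C. Beta-lactamase reporter read by FRET substrate fluorescence after 2 hours at room temperature.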

[17] = biological target: Androgen receptor (Homo sapiens) (UniProt P10275); test: qHTS assay to identify small molecule antagonists of the androgen receptor (AR) signaling pathway using the MDA cell line in the presence of 0.5 nM R1881 (AID 1259243); also: nearly all actives have a fitted effect of over 50% in size; also: potency is read from the fitted curve at half-maximal effect
Sequence of Androgen receptor (Homo sapiens) (P10275 whole entry, looked up): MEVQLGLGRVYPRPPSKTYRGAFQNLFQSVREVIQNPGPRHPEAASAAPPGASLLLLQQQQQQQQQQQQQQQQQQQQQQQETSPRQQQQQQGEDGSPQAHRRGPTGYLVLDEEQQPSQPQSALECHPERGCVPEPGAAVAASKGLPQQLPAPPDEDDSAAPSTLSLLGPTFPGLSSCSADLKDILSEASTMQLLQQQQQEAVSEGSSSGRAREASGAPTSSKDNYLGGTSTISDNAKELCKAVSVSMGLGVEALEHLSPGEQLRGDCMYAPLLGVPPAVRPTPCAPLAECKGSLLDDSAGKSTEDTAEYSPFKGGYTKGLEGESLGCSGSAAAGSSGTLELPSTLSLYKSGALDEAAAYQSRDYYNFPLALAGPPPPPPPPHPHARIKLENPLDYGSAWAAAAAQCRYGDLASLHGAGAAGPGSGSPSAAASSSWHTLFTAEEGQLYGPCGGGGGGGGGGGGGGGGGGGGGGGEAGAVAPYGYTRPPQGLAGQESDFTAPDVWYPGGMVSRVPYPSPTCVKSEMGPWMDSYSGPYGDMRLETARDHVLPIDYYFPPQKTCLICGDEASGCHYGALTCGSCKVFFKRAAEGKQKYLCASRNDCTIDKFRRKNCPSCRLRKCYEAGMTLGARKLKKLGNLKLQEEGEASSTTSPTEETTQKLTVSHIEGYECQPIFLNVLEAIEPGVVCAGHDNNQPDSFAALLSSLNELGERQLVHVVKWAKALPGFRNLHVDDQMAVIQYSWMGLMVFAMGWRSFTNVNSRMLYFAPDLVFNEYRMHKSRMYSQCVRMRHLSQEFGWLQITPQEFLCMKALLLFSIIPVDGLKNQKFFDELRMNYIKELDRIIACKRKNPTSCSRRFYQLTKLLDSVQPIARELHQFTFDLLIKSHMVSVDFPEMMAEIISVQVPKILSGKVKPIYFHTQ
Outline: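 Luminescent reporter readout (ONE-Glo, 30 min, room temperature) after 16 hr co-treatment of MDA-kb2 cells with test compounds and 0.5 nM R1881 final, at 37C without CO2. The MMTV-driven luciferase responds to both AR and GR.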

[18] = biological target: Androgen receptor (Homo sapiens) (UniProt P10275); test: qHTS assay to identify small molecule agonists of the androgen receptor (AR) signaling pathway in the presence of an antagonist (AID 1259381; calls by dose curve; also: nearly all actives have a fitted effect of over 15% in size)
Outline: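 Agonist-mode confirmation run against 3.0 uM final nilutamide: compounds titrated at 15 concentrations onto MDA-kb2 MMTV-luciferase reporter cells. Luminescence measured with ONE-Glo following 16 hr incubation, 37C, 0% CO2.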

[19] = biological target: Estrogen receptor (Homo sapiens) (UniProt P03372); test: qHTS assay to identify small molecule antagonists of the estrogen receptor alpha (ER-alpha) signaling pathway using the BG1 cell line in the presence of 0.1 nM 17-beta-estradiol (AID 1259244); also: nearly all actives have a fitted effect of over 50% in size
Outline: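 Luciferase luminescence (ONE-Glo, 30 min at room temperature) was read after 22 hr at 37C exposure to compounds plus 17beta-estradiol at 0.1 nM final. Cells were VM7Luc4E2 with endogenous ER-alpha and an ERE-driven luciferase, pre-cultured 5 days in hormone-depleted medium.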

| Structure (SMILES) | outcome [1] | outcome [2] | Potency [3] | outcome [4] | Potency [5] | Potency [6] | outcome [7] | Potency [8] | Potency [9] | Potency [10] | outcome [11] | outcome [12] | outcome [13] | outcome [14] | Potency [15] | Potency [16] | Potency [17] | Potency [18] | outcome [19] |
| --- | --- | --- | --- | --- | --- | --- | --- | --- | --- | --- | --- | --- | --- | --- | --- | --- | --- | --- | --- |
| CN(C)C(=O)Oc1ccc[n+](C)c1 | inactive | inactive | inactive | inactive | inactive | inactive | inactive | inactive | inactive | inactive | inactive | inactive | inactive | inactive | – | – | – | – | – |
| CN(C)CCCCCCN(C)C | – | – | inactive | inactive | inactive | inactive | inactive | – | inactive | inactive | – | – | inactive | inactive | inactive | inactive | – | – | – |
| CC(C#N)(CCC(=O)O)N=NC(C)(C#N)CCC(=O)O (stereo unspecified) | – | – | inactive | inactive | inactive | inactive | inactive | – | inactive | inactive | inactive | – | inactive | – | inactive | inactive | – | – | – |
| Cc1coc2ccccc2c1=O | inactive | – | inactive | inactive | inactive | inactive | inactive | – | inactive | inactive | inactive | – | inactive | inactive | – | – | inactive | inactive | – |
| CCN(CC#N)c1cccc(C)c1 | inactive | – | inactive | inactive | inactive | inactive | inactive | – | inactive | inactive | – | inactive | – | – | – | – | – | – | inactive |
| C=COC(=O)C(C)(CC)CCC(C)C (stereo unspecified) | – | – | inactive | inactive | inactive | inactive | inactive | inactive | inactive | inactive | inactive | inactive | – | – | inactive | inactive | – | – | – |
| COC(=O)Nc1ccc(Cl)c(Cl)c1 | inactive | – | inactive | inactive | inactive | inactive | inactive | – | inactive | inactive | inactive | – | inactive | inactive | inactive | inactive | 6.82 µM (active) | inactive | – |
| Cc1onc(-c2c(Cl)cccc2Cl)c1C(=O)Cl | – | – | inactive | inactive | inactive | inactive | inactive | inactive | inactive | – | inactive | inactive | inactive | inactive | inactive | inactive | inactive | inactive | inactive |
| CC1=CCC(O)(C(C)C)CC1 (stereo unspecified) | inactive | – | inactive | inactive | inactive | inactive | inactive | inactive | inactive | inactive | – | inactive | inactive | inactive | – | inactive | – | – | inactive |
| CCCCOCCOC(=O)COc1cc(Cl)c(Cl)cc1Cl | inactive | – | inactive | inactive | inactive | inactive | inactive | inactive | inactive | inactive | – | inactive | inactive | inactive | inactive | inactive | inactive | inactive | – |
| c1ccc(CCc2ccccc2)cc1 | – | – | inactive | inactive | inactive | inactive | inactive | inactive | inactive | inactive | inactive | – | inactive | inactive | inactive | – | – | – | – |
| CCC1C(=O)OCC1Cc1cncn1C (stereo unspecified) | – | inactive | inactive | inactive | inactive | inactive | inactive | inactive | inactive | inactive | inactive | inactive | inactive | inactive | – | – | – | – | inactive |
| CC1(C)OC[C@@H](COC(=O)CCc2ccc(OC[C@@H](O)CNCCNC(=O)N3CCOCC3)cc2)O1 | inactive | inactive | inactive | inactive | inactive | inactive | inactive | – | inactive | inactive | – | inactive | inactive | – | inactive | inactive | inactive | inactive | – |
| Cc1cccc(C)c1NC(=O)CC12CCCN1CCC2 | inactive | inactive | inactive | inactive | inactive | inactive | inactive | inactive | inactive | inactive | inactive | inactive | inactive | – | inactive | – | – | – | – |
| C=C(C)C(=O)OCCOCCOCCOCCOC(=O)C(=C)C | inactive | – | inactive | inactive | inactive | inactive | inactive | inactive | inactive | inactive | – | – | inactive | – | inactive | inactive | – | – | – |
| CC(C)COC(=O)c1ccc(N)cc1 | inactive | inactive | – | inactive | inactive | inactive | inactive | – | inactive | inactive | inactive | – | inactive | inactive | – | – | – | – | inactive |
